For 67 molecules, max activity results are on record in PubChem BioAssay AID1259420 (Broad Institute, 2018).

Structures are written as SMILES. Values joined by “and” are separate entries in the source; they are usually repeats but may differ in a detail not shown here. Equal values may be shown once. The whole screen tested about 1,000 compounds, of which about 250 (25%) were called active. Another 31% or so got no clear call; they are omitted. These entries were drawn from the full list. Measured potencies and affinities stand elsewhere. A number with no mark means an inactive call. No rule for the calls is given here. Numbered stars: 1 amine (or outer) side, 2 acyl side, 3 side chain; on linkers, the order of the positions; unused ones are H or OH. Bridge positions count the residues as written; N and C are the ends. Square brackets hold non-standard residues; d marks the D form. Peptide text beside a SMILES is read from it. * marks the point of attachment. ξ: configuration not given here. pTerphenylCO(4''-OnC5H11) = CCCCCOc1ccc(-c2ccc(-c3ccc(C(=O)*)cc3)cc2)cc1; ξOrn(4,5-diOH) = O=C(C(CC(O)C(O)N[*:3])N[*:1])[*:2]; ξhTyr(βξ-OH,γξ-OH) = NC(C(=O)O)C(O)C(O)c1ccc(O)cc1; ξPro(3ξ-OH,4ξ-Me) = CC1CNC(C(=O)O)C1O; Hyp = O=C(O)[CH]1C[CH](O)CN1

The assay in a line: T. gondii intracellular growth, IFN-gamma absent, dose response, cell-based (AID 1259420).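 Also: host cells were HeLa; final incubation lasted 72 hours.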 To be noted: Toxoplasma gondii growth in host cells, no IFN-gamma.

`O=C1NCC(=O)N2CCN(C(=O)Nc3cc(Cl)cc(Cl)c3)CC12` (stereo not given): the max activity (at 19.5 µM unless noted) was 17.6% [at 2.6 µM].
With `CC(=O)N1Cc2ncn(CC3CC3)c2C(COCC2CCOCC2)C1` (stereo not given), for the setting “at 19.5 µM unless noted”, the max activity is -7.3% [at 0.16 µM].
For `C=CCN1CCC2(CC1)CC(NCc1ccc(C)s1)c1ccccc1O2` (stereo not given), the max activity (at 19.5 µM unless noted) is 5.11% [at 0.3 µM].
For the molecule `CCCNC(=O)N1CC(=O)N2[C@@H](CO)[C@H](c3ccc(C#Cc4cccc(OC)c4)cc3)[C@@H]2C1`, under “at 19.5 µM unless noted”, the max activity was 15.9%.
With `COc1ccc(C#Cc2ccc([C@H]3[C@@H](CO)N4C(=O)CN(C(=O)NC(C)C)C[C@@H]34)cc2)cc1`, the max activity (at 19.5 µM unless noted) was 22.6%.
On to `C/C=C/c1ccc([C@H]2[C@H]3CN(C(=O)Nc4cccc(OC)c4)CC(=O)N3[C@H]2CO)cc1`, for which the max activity (at 19.5 µM unless noted) is -14.5% [at 2.6 µM].
On to `CCCNC(=O)N1CC(=O)N2[C@H](C1)[C@@H](c1ccc(C#Cc3cccc(OC)c3)cc1)[C@@H]2CO`, for which the max activity (at 19.5 µM unless noted) is 8.44% [at 2.35 µM].
Consider `OC1(c2cccc(C(F)(F)F)c2)CCN(Cc2ccc3[nH]ccc3c2)CC1`, for which the max activity (at 19.5 µM unless noted) was 6.52% [at 0.16 µM].
As for `O=C(Cc1cccnc1)N1CC(=O)N2[C@H](CO)[C@@H](c3ccc(C#CC4CCCCC4)cc3)[C@@H]2C1`, the max activity is -7.69% (at 0.6 µM) and 16.4% (at 19.5 µM).
On to `Cc1cc(C(=O)N2CCC(c3cc4c(ncn4C)c(NCC4CC4)n3)CC2)ccc1Cl`, for which the max activity (at 19.5 µM unless noted) was 13.8%.
For `O=S(=O)(c1ccc(F)cc1)N1CCCCN2[C@H](C1)[C@H](c1ccc(-c3cncnc3)cc1)[C@@H]2CO`, under “at 19.5 µM unless noted”, the max activity was 22.3%.
In the case of `Cc1ccccc1S(=O)(=O)N1CCCCN2[C@@H](CO)[C@@H](c3ccc(C#CCN(C)C)cc3)[C@@H]2C1`, where the note is “at 19.5 µM unless noted”, the max activity was 48.3%.
Take `Cc1ccccc1-c1ccc([C@H]2[C@H]3CN(S(=O)(=O)Cc4ccccc4)CCCCN3[C@H]2CO)cc1`: the max activity (at 19.5 µM unless noted) was 24.5%.
On to `Cc1ccccc1S(=O)(=O)N1CCCCN2[C@H](C1)[C@@H](c1ccc(C#CCN(C)C)cc1)[C@@H]2CO`, for which the max activity (at 19.5 µM unless noted) was -29.9% [at 10 µM].
`COc1cccc(-c2ccc([C@H]3[C@H](CO)N4C(=O)CN(C(=O)c5cccnc5)C[C@@H]34)cc2)c1`: the max activity (at 19.5 µM unless noted) was -9.74% [at 1.2 µM].
On to `O=C(C1CCOCC1)N1CC(=O)N2[C@@H](CO)[C@H](c3ccc(/C=C/c4ccccc4)cc3)[C@@H]2C1`, for which, under “at 19.5 µM unless noted”, the max activity is 7.51% [at 5 µM].
Same read-out and setting: the figure for `CC(=O)N1CCC(N(C)Cc2cc(C(C)(C)C)n[nH]2)CC1` is -9.85%; for `COCC(=O)N1CCC2(CC1)CC1(CCN(CC(C)C)CC1)C(=O)N2C` it is -12.4% [at 10 µM]; for `COc1cccc(S(=O)(=O)N2CC[C@@H]3[C@H]2c2cc(C#Cc4cccnc4)ccc2N[C@@H]3CO)c1` it is 17.4%.
As for `O=S(=O)(c1ccccc1F)N1CC[C@@H]2[C@H](CO)Nc3ccc(C4=CCCCC4)cc3[C@@H]21`, the max activity (at 19.5 µM unless noted) is -15.7% [at 5 µM].
On to `CNC(=O)NCC1CCC2(CCN(Cc3ccccc3)CC2)CO1` (stereo not given), for which the max activity (at 19.5 µM unless noted) is -9.71% [at 2.6 µM].
On to `OC[C@H]1[C@H](c2ccc(-c3cccc(F)c3)cc2)[C@H]2CN(Cc3cncnc3)CCCCN21`, for which the max activity (at 19.5 µM unless noted) was 16.3%.
Same read-out and setting: the figure for `N#Cc1c(N2C[C@@H]3NCCO[C@H]3C2)c(F)cc2c(=O)c(C(=O)O)cn(C3CC3)c12` is 9.32% [at 1.2 µM]; for `Cc1ccc(N2CCC[C@]3(C(=O)O)CN(CCN(C)C)C[C@H]3C2)nn1` it is -23.7% [at 5 µM]; for `COc1cccc(-c2nn(CC3CC3)c3c2[C@@H]2CN(Cc4ccccc4)C[C@@H]2C3)c1` it is 19.1%.
Regarding `Cc1ccc(Cl)cc1N(CC(=O)Nc1c(F)cccc1F)S(C)(=O)=O`, where the note is “at 19.5 µM unless noted”, the max activity is 8.21% [at 1.2 µM].
Regarding `CC(=O)NCC(=O)N1CCC2(CC1)CC(c1ccccc1)C(=O)N2` (stereo not given), for the setting “at 19.5 µM unless noted”, the max activity was -12.4% [at 10 µM].
With `CN1CCN(C(=O)Cc2ccsc2)Cc2cccnc21`, the max activity (at 19.5 µM unless noted) was -16.3% [at 2.6 µM].
Take `CN(C)CCO[C@@H]1CN(C(=O)Cc2ccsc2)[C@H]2CCCO[C@@H]12`: the max activity (at 19.5 µM unless noted) is -11.4% [at 10 µM].
As for `Cc1ccsc1C(=O)N1CCc2nc(-c3cnn(C)c3)nc(NC(C)C)c2C1`, the max activity (at 19.5 µM unless noted) was -6.87%.
As to `Cc1ccccc1-c1ccc([C@@H]2[C@H]3CN(C(=O)c4ccncc4)CC(=O)N3[C@H]2CO)cc1`, the max activity (at 19.5 µM unless noted) was 7.3% [at 5 µM].
`CN1[C@@H]2Cn3c(ccc(/C=C/c4ccccc4)c3=O)[C@H]1[C@@H](C(=O)NC1Cc3ccccc3C1)[C@@H]2CO`: under “at 19.5 µM unless noted”, the max activity was -16.6% [at 2.6 µM].
Turning to `Cc1cnn(C(C)C(=O)N2CCc3[nH]nc(-c4ccc(F)c(F)c4)c3C2)c1` (stereo not given), the max activity (at 19.5 µM unless noted) was 14% [at 0.16 µM].
On to `Nc1ccc(S(=O)(=O)NC(=O)c2ccccc2)cc1`, for which the max activity (at 19.5 µM unless noted) is 6.39% [at 0.3 µM].
The same measure, in the same setting: the figure for `CO[C@H]1CCN(c2ccc(C)nn2)[C@H]1Cc1cnn(C)c1` is 46.8%; for `C[C@]12CCC3=C4CCC(=O)C=C4CC[C@H]3[C@@H]1CC[C@@]2(O)CC#N` it is -3.24% [at 0.3 µM]; for `Cc1nnc(N2C[C@@H](Oc3ncccc3F)[C@@H]3OCCC[C@@H]32)s1` it is -11.4% [at 0.16 µM].
On to `C=CCO[C@@H]1CCN(c2cc(OC)ncn2)[C@H]1Cc1cnn(C)c1`, for which, for the setting “at 19.5 µM unless noted”, the max activity was -8.84% [at 5 µM].
Still for that read-out and setting: then `Cc1ccc(-c2cc(C(F)(F)F)nn2-c2ccc(S(N)(=O)=O)cc2)cc1`, with -6.96% [at 0.08 µM]; and `CCCNC(=O)C[C@H]1CC[C@@H]2[C@H](COC[C@H](O)CN2C(=O)Nc2ccc(Cl)c(Cl)c2)O1`, with 22.5%.
On to `COc1ccc(CN2C[C@@H]3C[C@H](C(=O)Nc4ccccc4)[C@@H](C2)O3)cc1`, for which, for the setting “at 19.5 µM unless noted”, the max activity was 24.7%.
Take `CCCNC(=O)[C@@H]1[C@@H](CO)[C@@H]2Cn3c(ccc(C4=CCCCC4)c3=O)[C@@H]2N1Cc1ccccc1F`: the max activity (at 19.5 µM unless noted) is 15.2%.
In the case of `O=C(c1ccc[nH]1)N1CCC2(CC1)COCCN(c1ncccn1)C2`, the max activity was -14% (at 10 µM) and 9.97% (at 19.5 µM).
With `CC(C)CCN1Cc2c(C(=O)NC3CCCCC3)ncn2-c2ccccc2S1(=O)=O`, the max activity (at 19.5 µM unless noted) was 17.3%.
As for `CO[C@@H]1CCN(c2ncccn2)C[C@@H]1Cc1cccc(C)c1`, the max activity (at 19.5 µM unless noted) is 13.3%.
In the case of `CCCCCOc1ccc(-c2ccc(-c3ccc(C(=O)NC4CC(O)C(O)NC(=O)C5C(O)C(C)CN5C(=O)C(C(C)O)NC(=O)C(C(O)C(O)c5ccc(O)cc5)NC(=O)C5CC(O)CN5C(=O)C(C(C)O)NC4=O)cc3)cc2)cc1` (stereo not drawn) ({pTerphenylCO(4''-OnC5H11)}-[ξOrn(4,5-diOH)]T[Hyp][ξhTyr(βξ-OH,γξ-OH)]T[ξPro(3ξ-OH,4ξ-Me)]; lactam 1-C; configuration not given here), the max activity (at 19.5 µM unless noted) is 7.96% [at 0.6 µM].
Consider `O=C1N(c2ccccc2)c2ccccc2C1(Cc1ccncc1)Cc1ccncc1`, for which the max activity (at 19.5 µM unless noted) was -9.88% [at 5 µM].
On to `C/C=C/c1ccc(C2[C@H]3CNC[C@@H]2N3S(=O)(=O)c2ccccc2C)cc1` (stereo not given in full), for which the max activity (at 19.5 µM unless noted) is 20.6%.
Consider `O=C(C[C@@H]1CC[C@@H]2[C@H](COC[C@H](O)CN2S(=O)(=O)c2ccccc2F)O1)N1CCC(Cc2ccccc2)CC1`, for which the max activity (at 19.5 µM unless noted) was -4.67% [at 0.3 µM].
The same measure, in the same setting: then `O=C(C[C@H]1CC[C@@H]2[C@H](COC[C@H](O)CN2Cc2cc(F)ccc2F)O1)NCc1ccc(Oc2ccccc2)cc1`, with 29.1% [at 10 µM].
`O=C(C[C@H]1CC[C@H]2[C@@H](COC[C@@H](O)CN2Cc2cc(F)ccc2F)O1)NCc1ccc(Oc2ccccc2)cc1`: under “at 19.5 µM unless noted”, the max activity is 24%.
As for `O=C(C[C@H]1CC[C@H]2[C@@H](COC[C@H](O)CN2S(=O)(=O)c2ccccc2)O1)NCC1CCCCC1`, the max activity (at 19.5 µM unless noted) was -7.1% [at 0.3 µM].
Take `O=C(C[C@@H]1CC[C@H]2[C@@H](COC[C@H](O)CN2Cc2ccc(Oc3ccccc3)cc2)O1)N1CCN(c2ccccc2)CC1`: the max activity (at 19.5 µM unless noted) is -11.8% [at 1.2 µM].
As for `O=C(C[C@@H]1CC[C@@H]2[C@H](COC[C@@H](O)CN2C(=O)Nc2cc(Cl)cc(Cl)c2)O1)N1CCOCC1`, the max activity (at 19.5 µM unless noted) is -20.4% [at 10 µM].
In the case of `O=C(C[C@H]1CC[C@@H]2[C@H](COC[C@@H](O)CN2Cc2ccc(Oc3ccccc3)cc2)O1)N1CCN(c2ccccc2)CC1`, the max activity (at 19.5 µM unless noted) is 17.6%.
Take `CCCNC(=O)C[C@H]1CC[C@H]2[C@@H](COC[C@@H](O)CN2C(=O)Nc2ccc(Cl)c(Cl)c2)O1`: the max activity (at 19.5 µM unless noted) was -10.6% [at 10 µM].
Same read-out and setting: then `O=C(C[C@H]1CC[C@H]2[C@@H](COC[C@H](O)CN2Cc2ccc(Oc3ccccc3)cc2)O1)N1CCN(c2ccccc2)CC1`, with 19.6%; and `CCCNC(=O)[C@H]1[C@H](CO)[C@H]2Cn3c(ccc(C4=CCCCC4)c3=O)[C@H]2N1Cc1ccccc1F`, with 26.7%.
For `CCC(=O)N1CC(=O)N2[C@@H](CO)[C@H](c3ccc(C#CCC(C)C)cc3)[C@@H]2C1`, the max activity (at 19.5 µM unless noted) is -4.73% [at 2.6 µM].
Turning to `COc1cccc(-c2ccc(C3[C@@H]4CN(C(=O)C5CCCCC5)C[C@H]3N4)cc2)c1` (stereo not given in full), the max activity (at 19.5 µM unless noted) is 23.3%.
For `CS(=O)(=O)N1C[C@@H]2N[C@H](C1)[C@@H]2c1ccc(-c2ccccc2)cc1`, the max activity (at 19.5 µM unless noted) was 14.6% [at 2.6 µM].
As to `Cc1ccccc1-c1ccc(C2[C@@H]3CN(Cc4cncnc4)C[C@H]2N3)cc1` (stereo not given in full), the max activity (at 19.5 µM unless noted) was -6.61% [at 10 µM].
Consider `N#Cc1ccc(-c2ccc(C3[C@@H]4CN(C(=O)C5CCCCC5)C[C@H]3N4)cc2)cc1` (stereo not given in full), for which the max activity (at 19.5 µM unless noted) was 18.4%.
The same measure, in the same setting: the figure for `N#Cc1ccc(-c2ccc(C3[C@@H]4CN(S(=O)(=O)c5ccc(F)cc5)C[C@H]3N4)cc2)cc1` (stereo not given in full) is 31.5% and 12.6% and 34.4%; for `COc1cccc(-c2ccc(C3[C@@H]4CN(Cc5ccccn5)C[C@H]3N4)cc2)c1` (stereo not given in full) it is 36.5%.
As for `Cn1cnc(S(=O)(=O)N2C[C@@H]3N[C@H](C2)C3c2ccc(-c3ccccc3F)cc2)c1` (stereo not given in full), the max activity (at 2.35 µM) was 9.35% and the max activity (at 19.5 µM) was 18.7%.
For the molecule `COc1cc(CN2C[C@@H]3N[C@H](C2)C3c2ccc(-c3ccc(C#N)cc3)cc2)cc(OC)c1` (stereo not given in full), the max activity (at 19.5 µM unless noted) was 9.2% [at 10 µM].
